Growth data for eight compounds are collected here from PubChem BioAssay (NCI).

Compounds without any hit were thinned out: in the full panel of roughly 83,000, 20% have a hit.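 The test compound was applied at a single concentration to cells in 96-well plates for 48 hours, and percent growth was recorded.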 A number with no mark means an inactive call. Activity calls are given as the source filed them. The calls were made as follows: active = growth percent below 10; inactive = the rest.

Among the test systems are SK-MEL-2 melanoma; EKVX NSCLC; SN12C renal; UO-31 renal; TK-10 renal; ACHN renal; CAKI-1 renal; A498 renal; CCRF-CEM leukemia; MOLT-4 leukemia; RPMI-8226 leukemia; OVCAR-8 ovarian; OVCAR-5 ovarian; OVCAR-4 ovarian; SK-OV-3 ovarian; IGROV1 ovarian; OVCAR-3 ovarian; HS 578T breast; NCI/ADR-RES ovarian.
What all share (test): NCI-60 one-dose screen, 48 h (100 = growth as untreated, 0 = no growth, -100 = all killed)
Common to all, as to details: 10 µM unless noted

`O=c1oc2ccccc2c(Cl)c1Cl`: the growth was 54.7% with SK-MEL-2 melanoma; 106% in the assay with EKVX NSCLC; 17.9% with SN12C renal; 62.3% in the assay with UO-31 renal; 94.3% in the assay with TK-10 renal; 80.7% with ACHN renal. Further, the growth in the assay on CAKI-1 renal is 83.4%; in the assay with A498 renal it was 112%; in the assay on CCRF-CEM leukemia, 18.9%; in the assay with MOLT-4 leukemia, 37.5%; in the assay on RPMI-8226 leukemia it was 40.6%; in the assay on OVCAR-8 ovarian it was 61%. Further, the growth was 88.1% in the assay with OVCAR-5 ovarian; 91.7% in the assay on OVCAR-4 ovarian; 94.7% in the assay with SK-OV-3 ovarian; 47.5% with IGROV1 ovarian; 103% with OVCAR-3 ovarian; 85% with HS 578T breast. In the assay with NCI/ADR-RES ovarian, the growth is 86.4%.
On to `COc1ccc(Nc2nnc(SCc3ccccc3F)s2)cc1`, for which the growth with SK-MEL-2 melanoma is 82.9%; with EKVX NSCLC, 94.9%; in the assay with SN12C renal, 107%; with UO-31 renal, 78.6%; in the assay on TK-10 renal it was 123%; in the assay on ACHN renal, 106%. Besides, the growth in the assay on CAKI-1 renal is 103%; in the assay with A498 renal, 91.4%; in the assay on CCRF-CEM leukemia it was 76.4%; in the assay on MOLT-4 leukemia it was 94.8%; in the assay with RPMI-8226 leukemia, 71.6%; in the assay on OVCAR-8 ovarian it was 100%. Moreover, the growth is 92.8% in the assay with OVCAR-5 ovarian; 99.4% in the assay on OVCAR-4 ovarian; 90.9% in the assay on SK-OV-3 ovarian; 8.8% (active) with IGROV1 ovarian; 111% in the assay with OVCAR-3 ovarian; 98% in the assay on HS 578T breast. The growth in the assay with NCI/ADR-RES ovarian is 99.1%.
Regarding `CCCCCCN(CCCCCC)c1ccc(/C=C2/SC(=O)N(c3nc(N4CCCC4)nc(N4CCCC4)n3)C2=O)c(C)c1`, the growth in the assay with SK-MEL-2 melanoma was 53.9%; in the assay with EKVX NSCLC, 87.2%; in the assay with SN12C renal it was 59.9%; in the assay on UO-31 renal it was 52.9%; in the assay with TK-10 renal it was 85.8%; in the assay on ACHN renal, 68.5%. The growth with CAKI-1 renal was 82.5%; in the assay on A498 renal, 60.9%; with CCRF-CEM leukemia, 54.1%; in the assay with MOLT-4 leukemia, 38.1%; in the assay with RPMI-8226 leukemia, 42%; in the assay on OVCAR-8 ovarian, 66.1%. The growth with OVCAR-5 ovarian is 104%; in the assay on OVCAR-4 ovarian, 51.9%; with SK-OV-3 ovarian, 91.3%; in the assay on IGROV1 ovarian, 77.3%; in the assay with OVCAR-3 ovarian, 63.2%; with HS 578T breast it was 78.4%. Further, the growth with NCI/ADR-RES ovarian was 71.3%.
`N/C(=N/N=C/c1ccccc1)N/N=C\c1ccccc1`: the growth in the assay with SK-MEL-2 melanoma was 42.1%; in the assay with EKVX NSCLC it was 76.5%; with SN12C renal, 67.4%; in the assay on UO-31 renal, 68.2%; in the assay on TK-10 renal it was 73.9%; in the assay with ACHN renal, 76%. In addition, the growth in the assay on CAKI-1 renal is 62.9%; in the assay with A498 renal it was 66.6%; in the assay with CCRF-CEM leukemia it was 50.6%; in the assay with MOLT-4 leukemia it was 30.4%; with RPMI-8226 leukemia, 55.3%; in the assay on OVCAR-8 ovarian, 65.2%. The growth is 83.4% in the assay with OVCAR-5 ovarian; 87.2% with OVCAR-4 ovarian; 72.4% in the assay with SK-OV-3 ovarian; 73% with IGROV1 ovarian; 12.6% in the assay with OVCAR-3 ovarian; 67.7% with HS 578T breast.
Take `COc1ccc(C2=NN(C(=O)c3cc(OC)c(OC)c(OC)c3)C(c3ccc(Cl)cc3)C2)cc1OC` (stereo not given): the growth in the assay with SK-MEL-2 melanoma is 39.5%; in the assay on EKVX NSCLC it was 53.4%; in the assay on SN12C renal, 39.5%; with UO-31 renal, 34.4%; in the assay with TK-10 renal it was 25.4%; in the assay on ACHN renal, 43.3%. The growth in the assay on CAKI-1 renal was 26.6%; in the assay with A498 renal, -1.72% (active); with CCRF-CEM leukemia it was -2.55% (active); in the assay on MOLT-4 leukemia, 9.1% (active); in the assay with RPMI-8226 leukemia it was -18.4% (active); in the assay on OVCAR-8 ovarian it was 34.4%. Further, the growth in the assay on OVCAR-5 ovarian was 41.4%; with OVCAR-4 ovarian, 52%; in the assay on SK-OV-3 ovarian it was 25.8%; in the assay on IGROV1 ovarian it was 36.7%; in the assay on OVCAR-3 ovarian it was -35.2% (active); with HS 578T breast, 0.152% (active).
In the case of `O=C(CCc1nnc(CN(c2ccccc2)c2ccccc2)o1)c1nc2ccccc2[nH]1`, the growth in the assay with SK-MEL-2 melanoma was 88.7%; in the assay on EKVX NSCLC, 63.4%; in the assay on SN12C renal it was 86.9%; with UO-31 renal, 61.3%; with TK-10 renal, 117%; in the assay on ACHN renal, 108%. The growth with CAKI-1 renal is 84.1%; in the assay on A498 renal, 80.5%; in the assay on CCRF-CEM leukemia, 77.6%; in the assay on MOLT-4 leukemia it was 55.7%; in the assay on RPMI-8226 leukemia it was 70.7%; in the assay with OVCAR-8 ovarian, 88.3%. Moreover, the growth in the assay on OVCAR-5 ovarian is 108%; in the assay on OVCAR-4 ovarian, 82.9%; with SK-OV-3 ovarian, 96.2%; with IGROV1 ovarian, 74.6%; with OVCAR-3 ovarian, 95%; in the assay on HS 578T breast, 92.3%. Besides, in the assay with NCI/ADR-RES ovarian, the growth was 91.4%.
Consider `COc1cc(C(=O)c2cc(C)c3[nH]c4ccc(Cl)cc4c3c2C)cc(OC)c1OC`, for which the growth in the assay on SK-MEL-2 melanoma was 57.6%; in the assay with EKVX NSCLC, 50.2%; in the assay on SN12C renal it was 17.5%; in the assay on UO-31 renal, 24.6%; in the assay with TK-10 renal it was 87.5%; in the assay on ACHN renal it was 24.2%. Further, the growth with CAKI-1 renal is 21%; in the assay on A498 renal, -9.44% (active); in the assay with CCRF-CEM leukemia, 17.2%; with MOLT-4 leukemia it was 20.7%; in the assay on RPMI-8226 leukemia, 22.4%; with OVCAR-8 ovarian, 28.5%. Moreover, the growth with OVCAR-5 ovarian was 42.3%; in the assay on OVCAR-4 ovarian it was 56.4%; in the assay with SK-OV-3 ovarian it was 45.7%; in the assay on IGROV1 ovarian, 9.24% (active); with OVCAR-3 ovarian, -35.7% (active); with HS 578T breast it was 43.5%. For the same compound, the growth in the assay on NCI/ADR-RES ovarian was 0.863% (active).
For the compound `CCCCCCCOc1c(OC)cc(C2CC(=O)Nc3c2c(C)nn3-c2nc3ccccc3[nH]2)cc1OC` (stereo not given), the growth is -56.8% (active) in the assay on SK-MEL-2 melanoma; -26.5% (active) in the assay with EKVX NSCLC; 9.34% (active) in the assay on SN12C renal; -69.7% (active) in the assay with UO-31 renal; 11% in the assay with TK-10 renal; 1.49% (active) in the assay on ACHN renal. Besides, the growth is -41% (active) with CAKI-1 renal; -28.6% (active) in the assay on A498 renal; 24.5% with CCRF-CEM leukemia; 15.2% with MOLT-4 leukemia; 8.24% (active) with RPMI-8226 leukemia; -19.4% (active) in the assay with OVCAR-8 ovarian. Also, the growth is 9.97% (active) in the assay with OVCAR-5 ovarian; -11.8% (active) with OVCAR-4 ovarian; -51.3% (active) in the assay on SK-OV-3 ovarian; 2.58% (active) with IGROV1 ovarian; -67.1% (active) in the assay on OVCAR-3 ovarian; -19.8% (active) with HS 578T breast. Also, the growth with NCI/ADR-RES ovarian was 13.7%.
